# PubChem BioAssay (NCATS)
# Records with an inconclusive call do not appear. Active and inactive are the calls of the source. Unless noted, no rule for the calls is given here.
# Experiments:
# [1] = qHTS profiling of the MIPE4 collection as inhibitors of Plasmodium falciparum (DD2) proliferation (Rep 2) (AID 743346); conditions: P. falciparum Dd2 in erythrocytes, SYBR Green DNA, 72 h; at 28.5 µM unless noted
# Procedure, shortened: (§1)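 Erythrocytes infected with P. falciparum (0.3% parasitemia, 2.5% hematocrit) incubated with compounds 72 h at 37 C, 5% CO2. Lysis with saponin/Triton buffer containing SYBR Green I, overnight at room temperature in the dark; DNA fluorescence (485/535 nm) normalised to 0.29 uM artemisinin and DMSO.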
# [2] = qHTS profiling of the MIPE4 collection as inhibitors of Plasmodium falciparum (HB3) proliferation (AID 743347);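 also: plate controls were DMSO vehicle wells for no effect and artemisinin wells for full effect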; conditions: P. falciparum HB3 in erythrocytes, SYBR Green DNA, 72 h; at 28.5 µM unless noted
# Procedure, shortened: as §1
# [3] = High-throughput drug toxicity screening in the BPDCN cell line Gen2.2 (AID 1224824); conditions: Gen2.2 BPDCN cells; at 45.8 µM (top of the series) unless noted;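 also: cells exposed to compounds for 48 h before reading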
# Procedure, shortened: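 Seed 500 exponentially growing Gen2.2 cells/well; add compounds by pin tool; incubate 48 h, 37 °C, 5% CO2; add CellTiter-Glo, 15 min RT; read luminescence. % activity vs DMSO (100%) and bortezomib (0%).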
# [4] = High-throughput drug toxicity screening in the BPDCN cell line Cal-1 (AID 1224825); conditions: Cal-1 BPDCN cell viability, qHTS; at 45.8 µM (top of the series) unless noted
# Procedure, shortened: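 Cal-1 cells, 500 per well in phenol-red-free RPMI with 10% FBS, exposed to compounds for 48 hours at 37C, 5% CO2. Viability read by CellTiter-Glo luminescence; percent activity normalized to DMSO (100%) and 9.2 uM bortezomib final (0%).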
# [5] = qHTS assay for measurement of the activity of small molecule inhibitors on Zika virus induced Caspase-3 activity in human iPSC derived neural progenitor cells (hNPCs) (AID 1224857; active = well fitted inhibition curve with a large enough effect; also: nearly all actives have a fitted effect of over 65% in size; also: potency is read from the fitted curve at half-maximal effect)
# Procedure, shortened: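 In medium with heparin 2 ug/ml and cyclopamine 2 uM, hNPCs (350 cells/well) received compound for one hour and then Zika virus at 2 FFU/cell; caspase activity was measured by Caspase-Glo 3/7 luminescence 6 h post-infection.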
# [6] = qHTS assay for measurement of the activity of small molecule inhibitors on Zika virus induced Caspase-3 activity in human astrocytoma cells (AID 1224859; active = well fitted inhibition curve with a large enough effect; also: potency is read from the fitted curve at half-maximal effect)
# Procedure, shortened: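 A cell-based luminescent caspase-3/7 assay used SNB-19 cells infected with ZIKV (2 FFU/cell) for 6 h following 1 h compound pretreatment.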
# [7] = qHTS Screen of the MIPE 4.0 Collection Against Ewings Sarcoma (EW8) (AID 1259255; active = well fitted inhibition curve with a large enough effect; also: nearly all actives have a fitted effect of over 35% in size; also: potency is read from the fitted curve at half-maximal effect;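 as to viability: 100% = DMSO-treated cells and 0% = medium-only wells without cells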)
# Procedure, shortened: (§2)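 Log-phase cells in RPMI with 5% FBS attached for 4 h, then received compounds as a titration for 48 h at 37C, 5% CO2. Viability was read by CellTiter-Glo luminescence and normalized to DMSO and no-cell wells.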
# [8] = qHTS Screen of the MIPE 4.0 Collection Against Ewings Sarcoma (TC32) (AID 1259256; active = well fitted inhibition curve with a large enough effect; also: nearly all actives have a fitted effect of over 45% in size; also: potency is read from the fitted curve at half-maximal effect)
# Procedure, shortened: as §2
# [9] = qHTS Screen of the MIPE 4.0 Collection Against Ewings Sarcoma (TC71) (AID 1259253; active = well fitted inhibition curve with a large enough effect; also: nearly all actives have a fitted effect of over 40% in size; also: potency is read from the fitted curve at half-maximal effect)
# Procedure, shortened: as §2
# [10] = qHTS Screen of the MIPE 4.0 Collection Against Ewings Sarcoma (RDES) (AID 1259252; active = well fitted inhibition curve with a large enough effect; also: potency is read from the fitted curve at half-maximal effect; nearly all actives have a fitted effect of over 35% in size)
# Procedure, shortened: as §2
SMILES,"parasite growth, % of control (lower = inhibition) [1]","growth, % of control [2]","cell viability, % of control (lower = more cytotoxic) [3]",viability (% of control) [4],Potency [5],Potency [6],Potency [7],Potency [8],Potency [9],Potency [10]
O=C(N[C@@H](c1ccccc1)[C@@H]1CCCCN1)c1cccc(C(F)(F)F)c1Cl,26.8%,8.07%,87.4%,24.7%,inactive,inactive,–,–,–,–
CC(C)(C)NC(=O)Nc1cccc(Nc2ncc(F)c(NC(C)(C)CO)n2)c1,7.73%,3.88%,235%,45.1%,inactive,inactive,–,–,–,–
COc1ccc2c(Oc3ccc(NC(=O)c4c(C)n(CC(C)(C)O)n(-c5ccccc5)c4=O)cc3F)ccnc2c1,48.9%,13.8%,16.8%,13.4%,inactive,inactive,–,–,–,–
CN(C)CCC=C1c2ccccc2COc2ccc(CC(=O)O)cc21,121%,99.1%,162%,98%,inactive,inactive,inactive,–,–,–
CO[C@H]1C[C@@H]2CC[C@@H](C)[C@@](O)(O2)C(=O)C(=O)N2CCCC[C@@H]2C(=O)O[C@H]([C@H](C)C[C@@H]2CC[C@H](OP(C)(C)=O)[C@H](OC)C2)CC(=O)[C@H](C)C=C(C)[C@@H](O)[C@@H](OC)C(=O)[C@H](C)C[C@H](C)C=CC=CC=C1C,9.19%,8.46%,10.4%,5.8%,inactive,inactive,–,–,–,–
Cc1[nH]c(C=C2C(=O)Nc3ccc(S(=O)(=O)Cc4c(Cl)cccc4Cl)cc32)c(C)c1C(=O)N1CCC[C@H]1CN1CCCC1,12%,5.52%,6.62%,2.43%,inactive,inactive,–,37.2 µM (active),–,–
CC(C)C[C@H](CC(=O)O)C(=O)N[C@@H](Cc1c[nH]c2ccccc12)C(=O)N[C@@H](C)c1ccccc1,57.5%,34.7%,161%,6.64%,inactive,inactive,–,–,–,–
Clc1cc(Cl)cc(CNc2ncncc2-c2ccc3c(c2)OCO3)c1,28.4%,10.2%,44.1%,11.1%,inactive,inactive,–,–,–,–
CC(C)[C@H](CO)Nc1nc(Nc2ccc(C(=O)O)c(Cl)c2)c2ncn(C(C)C)c2n1,29.5%,18.3%,9.58%,5.62%,inactive,inactive,–,–,–,–
CO[C@H]1C[C@@H]2CC[C@@H](C)[C@@](O)(O2)C(=O)C(=O)N2CCCC[C@@H]2C(=O)O[C@H]([C@H](C)C[C@@H]2CC[C@H](OCCO)[C@H](OC)C2)CC(=O)[C@H](C)C=C(C)[C@@H](O)[C@@H](OC)C(=O)[C@H](C)C[C@H](C)C=CC=CC=C1C,8.53%,3.94%,10.1%,12.7%,inactive,inactive,–,–,–,–
CC[C@H]1OC(=O)[C@H](C)[C@@H](O[C@H]2C[C@@](C)(OC)[C@@H](O)[C@H](C)O2)[C@H](C)[C@@H](O[C@@H]2O[C@H](C)C[C@H](N(C)C)[C@@H]2O)[C@](C)(O)C[C@@H](C)CN(C)[C@H](C)[C@@H](O)[C@]1(C)O,14%,59%,184%,120%,inactive,inactive,16.6 µM (active),–,–,–
COc1cc(Nc2ncc(F)c(Nc3ccc4c(n3)NC(=O)C(C)(C)O4)n2)cc(OC)c1OC,6.47%,2.09%,53.6%,58.1%,inactive,inactive,–,–,–,–
NC(=O)c1cccc(-c2cc(Nc3ccc(OC(F)(F)F)cc3)ncn2)c1,23%,8.8%,370%,77.2%,inactive,inactive,–,–,–,–
COc1cc(NC(=O)c2ccc(-c3ccc(Cl)cc3)o2)cc(OC)c1,99.4%,94.4%,9.04%,6.59%,inactive,inactive,–,–,–,–
CC(C)n1nc(-c2ccc3oc(N)nc3c2)c2c(N)ncnc21,6.88%,4.46%,1.63%,8.31%,inactive,inactive,–,–,–,–
O=C(O)[C@H]1O[C@H](Oc2cc3oc(-c4ccccc4)cc(=O)c3c(O)c2O)[C@H](O)[C@@H](O)[C@H]1O,57.6%,96.3%,46.5%,105%,inactive,inactive,–,18.7 µM (active),–,–
COc1cccc2c1CCCC2CCCN1CCN(C2CCCCC2)CC1 (stereo not given),16.3%,5.02%,165%,11.1%,inactive,inactive,–,–,–,–
CCC(=O)NC[C@H](Cc1ccc(OCCc2nc(-c3ccccc3)oc2C)cc1)NC(C)=CC(=O)c1ccc(C(F)(F)F)cc1,21.5%,9.04%,96.4%,5.56%,inactive,inactive,–,–,–,–
N#CC1(c2ccc(NC(=O)c3cccnc3NCc3ccncc3)cc2)CCCC1,65.6%,23.3%,286%,93.1%,16.6 µM (active),18.7 µM (active),–,inactive,–,–
O=C(O)c1ccc(-c2c[nH]c3ncc(-c4ccccc4)cc23)cc1C1CCCC1,9.67%,3.77%,116%,73.1%,inactive,inactive,–,inactive,–,–
Cc1ccc(Nc2cc(-c3cccc(N4C(=O)c5ccccc5C4=O)c3)ncn2)cc1NS(C)(=O)=O,76.5%,97.4%,52.3%,13.1%,inactive,inactive,–,–,–,–
CO[C@H]1C[C@@H]2CC[C@@H](C)[C@@](O)(O2)C(=O)C(=O)N2CCCC[C@@H]2C(=O)O[C@H]([C@@H](C)C[C@@H]2CC[C@H](O)[C@H](OC)C2)CC(=O)[C@H](C)C=C(C)[C@@H](O)[C@@H](OC)C(=O)[C@H](C)C[C@H](C)C=CC=CC=C1C,7.75%,6.63%,5.13%,2.54%,inactive,inactive,–,–,–,–
CC(C)n1cnc2c(NCCCCCCNC(=O)OC(C)(C)C)nc(NCCO)nc21,24.8%,21.3%,186%,100%,inactive,inactive,–,–,–,–

SMILES,"parasite growth, % of control (lower = inhibition) [1]","growth, % of control [2]","cell viability, % of control (lower = more cytotoxic) [3]",viability (% of control) [4],Potency [5],Potency [6],Potency [7],Potency [8],Potency [9],Potency [10]
CC=CC(=O)N(CC)c1ccccc1C,142%,99.4%,116%,35%,inactive,inactive,inactive,–,–,–
O=c1cc(-c2cccc3c2Sc2ccccc2S3)oc(N2CCOCC2)c1,61.1%,39.5%,22.3%,35.7%,inactive,inactive,–,–,–,–
N#C[C@H]1C[C@H]2C[C@@H]2N1C(=O)[C@@H](N)C12CC3CC(CC(O)(C3)C1)C2,97%,69.2%,112%,100%,inactive,inactive,–,16.6 µM (active),–,–
CN[C@@H](C)C(=O)N[C@H]1CN(C(=O)CC(C)C)CC[C@H]2CC[C@@H](C(=O)NC(c3ccccc3)c3ccccc3)N2C1=O,27.9%,72.2%,19.5%,9.02%,inactive,inactive,inactive,–,–,–
C=C1C(=O)OC(CCCCCCCC)C1C(=O)O (stereo not given),62.9%,61.5%,15.6%,98%,inactive,inactive,–,26.4 µM (active),–,–
CN(C[C@@H]1COCCO1)S(=O)(=O)Nc1ccc2ccc3ncc(-c4cnn(C)c4)cc3c(=O)c2c1,21.5%,7.9%,12.9%,7.57%,inactive,inactive,18.7 µM (active),–,–,–
Cn1c(N2CCCCS2(=O)=O)nc(C(=O)NCc2ccc(F)cc2)c(O)c1=O,83.1%,62.6%,60.2%,96.9%,inactive,inactive,–,–,–,–
COc1ccc(-c2nc(N3CCOCC3)c3sc(CN(C)c4ncc(C(=O)NO)cn4)cc3n2)cn1,8.46%,2.4%,8.39%,2.7%,inactive,inactive,–,–,–,–
CN1CCN(CCOc2cc(OC3CCOCC3)c3c(Nc4c(Cl)ccc5c4OCO5)ncnc3c2)CC1,7.87%,6.19%,54.1%,2.69%,inactive,inactive,–,–,–,–
COC1CCC(N(C(=O)C2CCC(C)CC2)c2cc(C3=CCCCC3)sc2C(=O)O)CC1 (stereo not given),–,22.9%,66.7%,89.2%,inactive,–,–,inactive,20.9 µM (active),–
COc1cccc(-c2cc(=O)c3ccccc3o2)c1N,87.6%,60%,45.3%,9.08%,18.7 µM (active),–,inactive,–,–,–
c1ccc2c(-c3cnn4cc(-c5ccc(N6CCNCC6)cc5)cnc34)ccnc2c1,6.79%,5.81%,3.03%,3.05%,inactive,–,inactive,inactive,–,–
Cc1c[nH]c(C=C2C(=O)Nc3ccccc32)c1CCC(=O)O,29.1%,37.7%,45%,55.9%,inactive,inactive,–,–,–,–
O=C1NC(=O)C(=Cc2ccc3c(c2)OC(F)(F)O3)S1,126%,125%,54.2%,83%,inactive,inactive,–,–,–,–
CC[C@@H]1C=C(C)C[C@H](C)C[C@H](OC)[C@H]2O[C@@](O)(C(=O)C(=O)N3CCCC[C@@H]3C(=O)O[C@H](C(C)=C[C@@H]3CC[C@H](Cl)[C@H](OC)C3)[C@H](C)[C@@H](O)CC1=O)[C@H](C)C[C@H]2OC,17.3%,64.6%,12.7%,20.8%,inactive,inactive,–,–,–,–
COc1ccc(-c2cc(=O)c3c(O)cc(O)cc3o2)cc1O,43.3%,67.5%,97.2%,16.3%,18.7 µM (active),–,13.2 µM (active),14.8 µM (active),9.35 µM (active),–
O=C1C[C@@H](c2ccc(O)cc2)Oc2cc(O)cc(O)c21,–,5.63%,70.3%,103%,18.7 µM (active),–,13.2 µM (active),inactive,inactive,–
COc1ccc(C2CC(c3ccccc3)=NN2c2ccc(S(N)(=O)=O)cc2)cc1 (stereo not given),46.5%,66%,76.6%,27.3%,inactive,inactive,–,–,–,–
CS(=O)c1ccc(-c2nc(-c3ccc(F)cc3)c(-c3ccncc3)[nH]2)cc1 (stereo not given),–,7.77% [at 57.5 µM],41.2% [at 92.2 µM],14.2% [at 92.2 µM],inactive,inactive,–,–,–,–
O=C1Nc2ccc(Cl)cc2C(C#CC2CC2)(C(F)(F)F)O1 (stereo not given),57.2%,63%,75.6%,56.5%,inactive,–,26.4 µM (active),–,–,–
O=C(CCN1CCN(C(=O)OCc2cc(Cl)cc(Cl)c2)CC1)c1ccc2[nH]c(=O)oc2c1,85%,105%,231%,115%,20.9 µM (active),–,inactive,–,inactive,–
CO[C@H]1C=CO[C@@]2(C)Oc3c(C)c(O)c4c(O)c(c5c(c4c3C2=O)NC2(CCN(CC(C)C)CC2)N=5)=NC(=O)C(C)=CC=C[C@H](C)[C@H](O)[C@@H](C)[C@@H](O)[C@@H](C)[C@H](OC(C)=O)[C@H]1C,12.8%,5.92%,106%,97.3%,inactive,–,–,inactive,inactive,–
O=C1c2ccccc2-[n+]2ccc3c([nH]c4ccccc43)c21,16.6%,4.72%,5.04%,3.57%,1.05 µM (active),–,1.18 µM (active),0.743 µM (active),0.935 µM (active),1.05 µM (active)
